This is a sample that favours compounds with a hit; in the whole collection about 0.9% have one here.
phage Ecoli inh = E. coli growth loss with phage present; growth absorbance; inhibition, % at 11.9 µM; 0.26% of 360,000 active; in the data active means inhibition above about 11%
E coli growth-1 = reduces bacterial viability in AddAB counter-screen; E. coli V3065 growth, OD600 absorbance, 18 h; inhibition, % at 11.9 µM; 0.27% of 330,000 active; AID 449728;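 active means inhibition above the campaign's mean inhibition across all tested compounds plus 3 SD, cut at about 9.9% in these data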;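 further: uninfected addAB+ strain grown without phage in ampicillin broth; 0% = DMSO wells and 100% = ciprofloxacin 0.95 µg/ml wells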
Tat transport = inhibitors of E. coli Tat protein transport; 0.036% of 340,000 active; E. coli MC4100 TorA-mCherry Tat export, fluorescence; inhibition, % at 10 µM;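 active means mean replicate inhibition at least 50% and at least half of replicates individually reaching 50%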;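 further: exported cargo escapes ClpAP degradation while cytoplasmic cargo is degraded and loses fluorescence; 0% = median of neutral control wells and 100% = median of NaSCN control wells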
E coli growth-2 = inhibitors of Escherichia coli growth; OD600 absorbance (concentration not given with the values); OD600, 23 h; active compounds read low; 0.21% of 330,000 active;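 active means OD600 absorbance below the run mean of sample wells minus 3.6 SD, in any replicate, cut at about 0.56 in these data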
AddAB inh = less growth of phage-infected E. coli with AddAB | E. coli expressing H. pylori AddAB, absorbance growth | inhibition, % at 11.9 µM | 0.29% of 330,000 active; in the data active means inhibition above about 12%;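 further: 0% = vehicle wells of infected cells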
Calb FLC = affects C. albicans growth with fluconazole. C. albicans CaCi-2 (fluconazole-resistant clinical isolate) + fluconazole, Alamar Blue growth, 48 h. growth inhibition, % (no concentration beside the values). 0.57% of 300,000 active;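 active means growth inhibition above about 58% in most replicates, limit read from the data, passing the limit was not always enough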;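 further: all wells also contain fluconazole at 8 µg/ml as a sub-toxic cotreatment; 0% = median of DMSO wells and 100% = median of geldanamycin control wells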
AddAB conf = growth loss of T4-infected E. coli expressing H. pylori AddAB, confirmed. E. coli V3065 expressing H. pylori AddAB, T4 phage, OD; T4 phage with gene 2 nonsense mutations. 64% of 880 active. inhibition, % at 11.9 µM. shares compounds with AddAB inh;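 active means mean inhibition above a set limit taken from the earlier primary screen, cut at about 13% in these data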;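 further: higher means less bacterial growth since AddAB block lets phage replicate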
RecBCD counter = AddAB counter-screen: growth loss of RecBCD+ E. coli infected with mutant T4 phage. shares compounds with AddAB inh. E. coli V66 + mutant T4 phage, OD growth. inhibition, % at 11.9 µM. 73% of 880 active. AID 488955;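 active means mean inhibition above the mean of solvent-only control wells plus 3 SD, cut at about 4% in these data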;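 further: optical density read after an 18 h incubation at 37 °C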
bact viab count = reduces bacterial viability, AddAB inhibitor counter-screen | shares compounds with AddAB inh | absorbance (AddAB counterscreen) | inhibition, % at 11.9 µM | 35% of 880 active | AID 488956; in the data active means inhibition above about 25%
RecBCD conf = confirmation: growth loss of phage-infected RecBCD+ E. coli (RecBCD inhibitor screen); shares compounds with phage Ecoli inh; E. coli V66 + T4 2- phage, growth OD; inhibition, % at 11.9 µM; 45% of 890 active; AID 651982;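 active means mean inhibition over triplicates exceeding the hit threshold derived in the original primary screen, cut at about 11% in these data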
Ecoli viability = inhibits E. coli viability, flagging RecBCD hits as nonselective. shares compounds with phage Ecoli inh. absorbance (OD) growth. inhibition, % at 11.9 µM. 29% of 890 active; in the data active means inhibition above about 20%;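 further: E. coli strain V66 grown with compound alone and no phage infection; 0% = bacteria with DMSO vehicle only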
AddAB counter = growth loss of phage-infected AddAB E. coli, RecBCD counter-screen; shares compounds with phage Ecoli inh; E. coli expressing H. pylori AddAB + T4 phage, OD growth; gene 2 mutant T4, recBCD-deleted host; inhibition, % at 11.9 µM; 45% of 890 active; AID 651984;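 active means mean inhibition above the solvent-only control wells' mean plus 3 SD, cut at about 22% in these data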;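 further: higher means less bacterial growth from phage killing when AddAB is blocked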
* hit, by the source's call; ? = inconclusive; · = not tested or not shown.

SMILES | phage Ecoli inh | E coli growth-1 | Tat transport | E coli growth-2 | AddAB inh | Calb FLC | AddAB conf | RecBCD counter | bact viab count | RecBCD conf | Ecoli viability | AddAB counter
O=C(O)/C=C/c1ccc([N+](=O)[O-])o1 | 18* | 73* | 14 | 0.4* | 46* | 12 | 101* | 16* | 77* | 20* | 19 | 101*
COc1ccc2c(c1)CCCC2=NNC(=O)c1ccoc1C | · | · | · | 0.66 | · | · | · | · | · | · | · | ·
COc1ccc(C)cc1NC(=O)NNC(=O)c1cc2ccccc2cc1O | 13* | 15* | -3 | 0.64 | 16* | 93* | 17* | 14* | 12 | 3 | 3 | 6
CCCCNC(=S)NN=Cc1ccc(C#N)cc1 | · | · | · | 0.69 | · | · | · | · | · | · | · | ·
O=C(Nc1nnc(-c2ccccc2)o1)c1ccc(Cl)cc1 | 24* | 7 | -13 | 0.33* | 13* | 2 | 33* | 27* | 21 | 18* | 20* | 20
COc1cnc(-c2ccccn2)nc1Sc1c(Cl)cccc1Cl | 3 | 1 | -8 | 0.71 | 0 | -2 | · | · | · | · | · | ·
Cn1cc(C=Nn2cnc3sc4c(c3c2=O)CCCC4)c2ccccc21 | · | · | · | 0.73 | · | · | · | · | · | · | · | ·
O=C(C=NO)NCCCN1CCOCC1 | · | · | · | 0.72 | · | · | · | · | · | · | · | ·
Cc1cc([N+](=O)[O-])nn1Cc1ccc(C(=O)N/N=C/c2ccc(O)cc2O)cc1 | 17* | 20* | -2 | · | 19* | 20 | 23* | 19* | 13 | 5 | 7 | 10
COc1ccc(N2CCN(C(=S)NCCc3ccccc3)CC2)cc1 | 2 | 0 | -1 | 0.71 | 2 | -15 | · | · | · | · | · | ·
CCN1CCN(c2cc3c(cc2F)c(=O)c(C(=O)O)cn3C2CC2)CC1 | 102* | 100* | 146* | 0.064* | 99* | · | 99* | 100* | 99* | 102* | 104* | 103*
FC(F)(F)c1ccc(CN2CC3C(c4ccc(Cl)nc4)C4(c5ccccc5)CC3(C4)C2c2ccccc2)cc1 (stereo not drawn) | · | · | · | 0.72 | · | · | · | · | · | · | · | ·
Cc1ccc(OCC(=O)NNC(=S)NC(=O)C2CCCCC2)c(C)c1 | · | -3 | -8 | 0.7 | -1 | -6 | · | · | · | · | · | ·
COc1cc2c(cc1OC)-c1nnc(C)n1C(C)(C)C2 | 2 | -3 | -1 | 0.7 | 1 | 3 | · | · | · | · | · | ·
Cc1onc(-c2ccccc2Cl)c1C(=O)N/N=C(\N)COc1ccc(Cl)cc1 | 8 | 2 | -3 | · | 6 | -18 | · | · | · | · | · | ·
Cc1cc(C)c(NC(=O)c2cn3c4c(c(N5CCN(C)CC5)c(F)cc4c2=O)OCC3C)c(C)c1 (stereo not drawn) | 97* | 97* | 36 | 0.049* | 97* | -20 | 101* | 100* | 101* | 99* | 100* | 101*
CCN(CC)CCNC(=O)c1cn(CC)c2cc(N3CCN(C)CC3)c(F)cc2c1=O | 96* | 98* | 35 | 0.056* | 100* | -4 | 99* | 100* | 98* | 65* | 102* | 100*
O=C(c1cccs1)N1CCc2c([nH]c3ccccc23)C1c1ccccn1 (stereo not drawn) | 2 | 1 | 12 | 0.7 | 2 | -1 | · | · | · | · | · | ·
Cc1cc(C)c(C)c(S(=O)(=O)N2CCC(C(=O)NNC(=O)c3ccccc3O)CC2)c1C | 12* | 9 | -6 | 0.65 | 15* | ? | 11 | 8.1* | 6 | 1 | 1 | 0
O=C(NC(=S)NNC(=O)c1cc2ccccc2cc1O)c1ccco1 | 20* | 17* | -17 | · | 15* | 83* | 15* | 24* | 18 | 14* | 17 | 20
Cc1ccc(C(=O)N/N=C\c2ccc([N+](=O)[O-])o2)cn1 | 18* | 20* | -14 | · | 84* | -1 | 101* | 14* | 36* | 7 | 6 | 97*
CC1CCc2c(N3CCC(O)CC3)c(F)cc3c(=O)c(C(=O)O)cn1c23 (stereo not drawn) | 103* | 102* | 60* | 0.059* | 101* | · | 96* | 99* | 97* | 102* | 103* | 103*
NC1CCN(c2c(F)cc3c(=O)c(C(=O)O)cn(C4CC4)c3c2Cl)C1 (stereo not drawn) | 99* | 98* | 149* | 0.066* | 97* | -1 | 102* | 100* | 102* | 101* | 101* | 99*
COc1cc(OC)nc(Oc2ccccc2C=NO)n1 | · | · | · | 0.65 | · | · | · | · | · | · | · | ·
C[C@@]12C(=O)N(c3cccc(Br)c3)C(=O)N1C(c1ccc(Cl)cc1)C1C(=O)N(C3CCCCC3)C(=O)C12 (stereo partly drawn) | · | · | · | 0.72 | · | · | · | · | · | · | · | ·
SMILES | phage Ecoli inh | E coli growth-1 | Tat transport | E coli growth-2 | AddAB inh | Calb FLC | AddAB conf | RecBCD counter | bact viab count | RecBCD conf | Ecoli viability | AddAB counter
CCc1nnc(NS(=O)(=O)c2ccc(N=Cc3c(C)[nH]n(-c4cccc(Cl)c4)c3=O)cc2)s1 | 11* | 16* | -13 | 0.62 | 24* | -3 | 9 | 4.8* | 14 | 10 | 7 | 31*
CC(=O)NC(C)c1cc(Cl)c2cccnc2c1O (stereo not drawn) | 0 | -9 | -6 | 0.63 | -7 | · | · | · | · | · | · | ·
CC(=O)Nc1ccc(C=NNC(=O)CCN2CCN(c3ccccc3)CC2)cc1 | · | · | · | 0.67 | · | · | · | · | · | · | · | ·
CC1CCc2cc(F)cc3c(=O)c(C(=O)O)cn1c23 (stereo not drawn) | 100* | 100* | 56* | 0.062* | 100* | · | 99* | 31* | 100* | 102* | 103* | 102*
[O-][n+]1c2ccccc2[n+]([O-])c2cc(O)ccc21 | 11* | 40* | 9 | 0.4* | 31* | -7 | 69* | 9.8* | 51* | 11* | 11 | 55*
Cc1ccc(C(=O)N/N=C\c2ccc(-c3ccc([N+](=O)[O-])cc3)o2)cn1 | 4 | 0 | 1 | · | 0 | -7 | · | · | · | · | · | ·
Cn1c(SCC(=O)N2CCc3ccccc3C2)nnc1-c1cccs1 | 1 | 1 | 20 | 0.68 | 5 | 0 | · | · | · | · | · | ·
CC=CC(=O)Nc1cccc(C2=NOC3(C2)CC(C(N)=O)N(C(=O)c2ccccc2)C3)c1 (stereo not drawn) | · | · | · | 0.72 | · | · | · | · | · | · | · | ·
CC(=NNC(=O)CN1CCN(Cc2ccccc2)CC1)c1ccc([N+](=O)[O-])cc1 | · | · | · | 0.7 | · | · | · | · | · | · | · | ·

High-throughput results deposited in PubChem by several laboratories.
